Measured values reported in paper PMC8384837, “Expanding the binding specificity for RNA recognition by a PUF domain”.

Columns and labels:
Assay in all cases: yeast three-hybrid, YBZ-1, SC-Leu-His + 0.5 mM 3-AT, 4 days
Conditions in all cases: tags: N-Gal4 AD-HA kept; label: inside an RPR1-promoter hybrid RNA with tandem MS2 sites; ssRNA
[1] = molecular target: T1, PUM1 PUF domain R6-QRR (Homo sapiens, UniProt Q14671 828-1176, N1043Q;Y1044R;Q1047R)
T1 sequence: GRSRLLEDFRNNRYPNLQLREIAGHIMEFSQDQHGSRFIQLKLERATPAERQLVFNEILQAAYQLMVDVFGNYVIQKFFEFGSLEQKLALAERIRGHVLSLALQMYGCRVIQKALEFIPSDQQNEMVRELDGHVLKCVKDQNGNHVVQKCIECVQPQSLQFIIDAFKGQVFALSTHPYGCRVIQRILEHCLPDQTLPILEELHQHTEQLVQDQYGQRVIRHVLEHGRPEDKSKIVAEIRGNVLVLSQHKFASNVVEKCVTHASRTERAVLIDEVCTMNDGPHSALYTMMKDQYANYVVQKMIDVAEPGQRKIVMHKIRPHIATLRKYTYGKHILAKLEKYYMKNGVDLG
In short: (§1)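 Sequencing with Illumina followed PCR amplification of the repeat regions from transformants grown four days on SC-Leu (input) or SC-Leu-His + 0.5 mM 3-AT (selection). The transformants were strain YBZ-1 with a LexA–MS2 coat fusion and a HIS3 reporter, carrying Pumilio-1 PUF domain libraries and matching RNA elements. The interaction score is the log change in variant frequency from input to selection, computed in log2 with a pseudocount of 1 for absent variants.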

[2] = molecular target: PUM1 PUF domain R1-TGE (Homo sapiens, UniProt Q14671 828-1176, S863T;R864G;Q867E)
In short: as §1

[3] = molecular target: PUM1 PUF domain R4-SRI (Homo sapiens, UniProt Q14671 828-1176, N971S;H972R;Q975I)
In short: as §1

[4] = molecular target: PUM1 PUF domain R3-RSP (Homo sapiens, UniProt Q14671 828-1176, C935R;R936S;Q939P)
In short: as §1

[5] = molecular target: PUM1 PUF domain R7-RRQ (Homo sapiens, UniProt Q14671 828-1176, S1079R;N1080R;E1083Q)
In short: as §1

Sequence: GGCUAGAACUAGUGGAUCCCCCGGCGCCCGGCGGCUCGAGCCCGGGUAAGUGCAAAUAGUCUGCAUGCCGCCGGGCGCCAUGCCUGCAGGUCGACUCUAGAAAACAUG
- binding signal [1]: 5.8 log2 enrichment (interaction score)

Sequence: GGCUAGAACUAGUGGAUCCCCCGGCGCCCGGCGGCUCGAGCCCGGGUAAGUGUAAAUGGUCUGCAUGCCGCCGGGCGCCAUGCCUGCAGGUCGACUCUAGAAAACAUG
- binding signal [2]: 2.92 log2 enrichment (interaction score)

Sequence: GGCUAGAACUAGUGGAUCCCCCGGCGCCCGGCGGCUCGAGCCCGGGUAAGUGUAUAUAGUCUGCAUGCCGCCGGGCGCCAUGCCUGCAGGUCGACUCUAGAAAACAUG
- binding signal [3]: 1.38 log2 enrichment (interaction score)

Sequence: GGCUAGAACUAGUGGAUCCCCCGGCGCCCGGCGGCUCGAGCCCGGGUAAGUGUAAGUAGUCUGCAUGCCGCCGGGCGCCAUGCCUGCAGGUCGACUCUAGAAAACAUG
- binding signal [4]: 1.39 log2 enrichment (interaction score)

Sequence: GGCUAGAACUAGUGGAUCCCCCGGCGCCCGGCGGCUCGAGCCCGGGUAAGUUUAAAUAGUCUGCAUGCCGCCGGGCGCCAUGCCUGCAGGUCGACUCUAGAAAACAUG
- binding signal [5]: 5.4 log2 enrichment (interaction score)
